# HePTP inhibitor: inhibitors of human HePTP phosphatase, primary screen, biochemical, absorbance, leukemia target; recombinant HePTP phosphatase activity, OD absorbance; inhibition, % at 20 µM; 0.64% of 110,000 active; AID 521, 2006; in the data active = inhibition above about 50%;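 note: plate controls were vehicle for no effect and reference inhibitor for full effect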
# Target sequence (P35236 whole entry, looked up): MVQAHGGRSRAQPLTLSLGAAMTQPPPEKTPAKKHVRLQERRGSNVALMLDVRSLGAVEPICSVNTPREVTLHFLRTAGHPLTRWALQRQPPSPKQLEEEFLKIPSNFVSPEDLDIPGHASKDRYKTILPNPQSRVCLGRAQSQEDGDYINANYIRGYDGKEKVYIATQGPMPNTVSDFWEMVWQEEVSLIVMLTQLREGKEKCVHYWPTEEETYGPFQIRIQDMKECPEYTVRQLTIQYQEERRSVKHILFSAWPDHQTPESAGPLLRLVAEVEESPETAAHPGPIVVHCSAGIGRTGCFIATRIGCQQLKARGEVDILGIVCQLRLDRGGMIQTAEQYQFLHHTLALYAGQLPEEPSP
# * = called active by the depositor. This excerpt belongs to a sample that is enriched for hits.
SMILES,HePTP inhibitor
O=C1NC(=S)N(c2ccccc2F)C(=O)C1=Cc1ccco1,103*
Cc1ccc(C=C2C(=O)NC(=S)N(c3ccccc3F)C2=O)s1,11
CCN1C(=O)/C(=C/c2cccn2C)C(=O)NC1=S,100*
CN1C(=O)NC(=O)/C(=C\c2cccc(Oc3ccccc3)c2)C1=O,0
CCc1ccc(N2C(=O)NC(=O)/C(=C/C=C/c3ccco3)C2=O)cc1,33
O=C1NC(=S)N(c2ccc(Br)cc2)C(=O)/C1=C/c1ccc(-c2ccccc2C(=O)O)o1,22
N/C(=N\[N+](=O)[O-])N1CCN(C(=O)c2ccc(Cl)cc2)CC1,-9
COc1ccc(N2C(=O)/C(=C/c3ccc(-c4cc(C(=O)O)ccc4Cl)o3)C(=O)NC2=S)cc1,34
C=CCN1C(=O)/C(=C\c2cccn2-c2ccc([N+](=O)[O-])cc2)C(=O)NC1=S,102*
CCC(C)N1CCN(Cc2cc(Br)ccc2OC)CC1 (stereo not given),-1
O=C1NC(=O)N(c2ccccc2)C(=O)/C1=C/c1ccoc1,7
COc1ccc(CN2C(=O)NC(=O)/C(=C\c3ccoc3)C2=O)cc1,8
CCN(CC)S(=O)(=O)c1ccc(C(=O)Nc2ccc([N+](=O)[O-])cc2C(=O)c2ccccc2)cc1,4
O=C1NC(=S)N(c2ccc(F)cc2)C(=O)/C1=C/c1ccc(Br)o1,104*
CC(C)CCn1c(=O)c(C(=O)Nc2ccc(I)cc2)c(O)c2ccccc21,13
CCCC1C(=O)NC(=S)N(c2ccccc2)C1=O (stereo not given),-2
O=C1NC(=O)N(c2ccc(Cl)cc2)C(=O)/C1=C/c1ccc(Br)o1,100*
CN(C)c1ccc(/C=C/c2nc3ccccc3c(=O)n2-c2ccccn2)cc1,-10
CC12CCCCC1=NC(c1ccccc1Cl)N2O (stereo not given),5
COc1ccc(N2C(=O)/C(=C/c3ccc(I)o3)C(=O)NC2=S)cc1,101*
COC(=O)N1[C@H](c2ccccc2)[C@@H]1c1ccccc1,2
O=C1NC(=S)N(c2ccccc2)C(=O)/C1=C/c1ccco1,102*
C=CCN1C(=O)/C(=C\C=C\c2ccco2)C(=O)NC1=S,102*
C=CCN1C(=O)NC(=O)/C(=C/c2ccc(-c3cc([N+](=O)[O-])ccc3Cl)o2)C1=O,-3
O=C1NC(=S)N(c2ccc(F)cc2)C(=O)/C1=C/c1ccc2c(c1)OCO2,-6
Cc1ccc(/C=C2/C(=O)NC(=O)N(c3ccc(Cl)cc3)C2=O)o1,-3
C=CCN1C(=O)NC(=O)C(=Cc2cccn2C)C1=O,6
CCN1C(=O)/C(=C/c2ccoc2)C(=O)NC1=S,102*
Cc1ccccc1-n1c(O)c(C=C2C=CC=N2)c(=O)[nH]c1=S,103*
Cn1c(O)c(/C=C2\C=CC=N2)c(=O)[nH]c1=O,8

# Screens (PubChem)
